Laboratory results reported in the supplement of paper PMC4188521.

The targets below were run with CCc1cnn2c(NCc3ccc[n+]([O-])c3)cc(N3CCCC[C@H]3CCO)nc12 [dinaciclib] (assay: cell viability remaining relative to DMSO control; higher = less cytotoxic (more viable cells)). Details: 100 nM; 24 h.
Method in brief: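 Remaining viability, expressed as a percentage of the DMSO control, compares luminescence in treated wells with that in DMSO-treated control wells. Solid tumour cell lines from commercial banks received 100 nM of the test compound for 24 hr, with final DMSO kept at ≤0.2%. Viability was read as ATP luminescence using CellTiter-Glo, and values are means from 2–6 plates run in triplicate wells.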

| Target | cell viability remaining [%] |
| --- | --- |
| HEC151 | 39 |
| HS294T | 52.6 |
| SW48 | 55.8 |
| HEC59 | 67.6 |
| WM115 | 69.1 |
| SW1116 | 86.8 |
| BT20 | 45.2 |
| SH4 | 64.5 |
| OAW28 | 63.1 |
| ZR751 | 91.3 |
| HCT15 | 45.4 |
| CAL51 | 43.8 |
| HEC50B | 83.4 |
| SW948 | 72.6 |
| G401 | 10.4 |
| H2122 | 48.2 |
| CHP212 | 19.7 |

| Target | cell viability remaining [%] |
| --- | --- |
| RMUGS | 62 |
| DKMG | 44 |
| A498 | 68.3 |
| MDAMB468 | 29.1 |
| MCF7 | 76 |
| MEWO | 52.8 |
| CHL1 | 3.1 |
| SW480 | 81.7 |
| H1568 | 28.7 |
| DBTRG05MG | 81.7 |
| HS852T | 54.3 |
| HCC827 | 67.9 |
| RD | 41.1 |
| COLO829 | 24.8 |
| HCC1806 | 60 |
| A375 | 62 |
